Drawing on PubChem BioAssay (NCI), this text covers growth for 13 compounds.

Test systems include HCT-15 colon; HT29 colon; SNB-75 CNS; SNB-19 CNS; U251 CNS; PC-3 prostate; SK-MEL-5 melanoma; UACC-62 melanoma; LOX IMVI melanoma; SK-MEL-28 melanoma.
Experiment in all cases: NCI-60 one-dose screen, 48 h (100 = growth as untreated, 0 = no growth, -100 = all killed)
Common to all, as to conditions: 10 µM

The panel holds about 83,000 compounds, 20% with a hit somewhere; the sample as a whole holds those more often.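 Step 1: grow cells in 96-well plates. Step 2: add test compound at a single concentration. Step 3: incubate 48 h. Step 4: record percent growth.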 A number with no mark means an inactive call. The source made the active and inactive calls. Rule for the calls: active = growth percent below 10; inactive = the rest.

As for `CCN(CC)CCOc1cccc2c1C(=O)c1cccc(OCCN(CC)CC)c1C2=O`, the growth is 57% in the assay with HCT-15 colon; 13.8% with HT29 colon; 53.3% with SNB-75 CNS; 31.8% in the assay with SNB-19 CNS; 24.8% in the assay on U251 CNS; 32.2% in the assay with PC-3 prostate. In addition, the growth in the assay with SK-MEL-5 melanoma is 72%; with UACC-62 melanoma, 56.9%; with LOX IMVI melanoma it was 18.2%; in the assay with SK-MEL-28 melanoma, 82.5%.
As to `Cc1cc(CC(C)CC(C)(C)C)n(O)c(=O)c1` (stereo not given) (tested in a mixture with another compound), the growth in the assay on HCT-15 colon was 23.8%; with HT29 colon it was 53.2%; in the assay with SNB-75 CNS, 16.7%; in the assay with SNB-19 CNS, 26%; in the assay with U251 CNS, 17.8%; in the assay with PC-3 prostate, 33.9%. Also, the growth was -1.17% (active) with SK-MEL-5 melanoma, -8.65% (active) in the assay with UACC-62 melanoma, 7.96% (active) in the assay on LOX IMVI melanoma and 25.1% in the assay with SK-MEL-28 melanoma.
Take `CC(C)(C)OC(=O)N1CCc2c(sc3ncnc(N/N=C/c4cccc5ccccc45)c23)C1`: the growth with HCT-15 colon was 6.88% (active); in the assay with HT29 colon it was 26.2%; in the assay on SNB-75 CNS it was -3.28% (active); with SNB-19 CNS, 26.3%; in the assay on U251 CNS, 33.7%; in the assay with PC-3 prostate, 25.9%. In addition, the growth was -57.2% (active) in the assay on SK-MEL-5 melanoma, 0.0448% (active) with UACC-62 melanoma, 13.1% with LOX IMVI melanoma and 32.9% in the assay on SK-MEL-28 melanoma.
As to `Cc1ccc(/C=C/C(=O)C(=O)/C=C/c2ccc(C)cc2)cc1`, the growth with HCT-15 colon was 95.5%; with HT29 colon, 91.4%; in the assay on SNB-75 CNS, 90.4%; in the assay with SNB-19 CNS it was 103%; with U251 CNS it was 93%; in the assay on PC-3 prostate it was 92.2%. Besides, the growth was 106% in the assay on SK-MEL-5 melanoma, 96.7% in the assay on UACC-62 melanoma, 89.3% with LOX IMVI melanoma and 108% with SK-MEL-28 melanoma.
`Cc1ccccc1N1C(=O)c2cc(S(N)(=O)=O)c(Cl)cc2NC1C` (stereo not given): the growth in the assay with HCT-15 colon is 108%; with HT29 colon it was 101%; with SNB-75 CNS, 87.1%; in the assay with SNB-19 CNS, 116%; with U251 CNS it was 105%; in the assay with PC-3 prostate it was 93.6%. The growth is 104% with SK-MEL-5 melanoma, 114% with UACC-62 melanoma, 99.7% in the assay on LOX IMVI melanoma and 116% in the assay on SK-MEL-28 melanoma.
Consider `CCc1c2c(nc3ccc(OC(=O)N4CCC(N5CCCCC5)CC4)cc13)-c1cc3c(c(=O)n1C2)COC(=O)[C@]3(O)CC`, for which the growth is 53.1% in the assay on HCT-15 colon; 28.8% in the assay with HT29 colon; -5.06% (active) in the assay on SNB-75 CNS; 26% in the assay on SNB-19 CNS; 13.6% in the assay on U251 CNS; 40.9% with PC-3 prostate. In addition, the growth is -11.9% (active) in the assay on SK-MEL-5 melanoma, 17.9% with UACC-62 melanoma, 4.61% (active) in the assay with LOX IMVI melanoma and 67% in the assay with SK-MEL-28 melanoma.
Take `CN(C)CCCOc1ccccc1NC1=C(Cl)C(=O)C(Nc2ccccc2OCCCN(C)C)=C(Cl)C1=O`: the growth is -49% (active) with HCT-15 colon; -51% (active) in the assay on HT29 colon; 35% in the assay with SNB-75 CNS; -87.1% (active) in the assay with SNB-19 CNS; -86.1% (active) with U251 CNS; -20.8% (active) with PC-3 prostate. The growth is -96.3% (active) in the assay with SK-MEL-5 melanoma, -77.8% (active) in the assay with UACC-62 melanoma, -74.9% (active) with LOX IMVI melanoma and 14.1% with SK-MEL-28 melanoma.
In the case of `O=C(NCCCNS(=O)(=O)c1ccc(Cl)cc1)Nc1ccc(-n2cc(-c3ccncc3)c(-c3ccc(Cl)c(O)c3)n2)cc1`, the growth in the assay on HCT-15 colon is 36.1%; in the assay on HT29 colon it was 0.25% (active); in the assay with SNB-75 CNS, 61.7%; in the assay on SNB-19 CNS, 51.1%; with U251 CNS, 37.6%; in the assay on PC-3 prostate it was 17.3%. Moreover, the growth with SK-MEL-5 melanoma is 2.07% (active); with UACC-62 melanoma, 42.8%; in the assay on LOX IMVI melanoma, 24.1%; with SK-MEL-28 melanoma, 40.7%.
As for `O=C1c2ccccc2C(=O)c2c1ccc1c(=O)n(-c3ccccc3C(F)(F)F)nnc21`, the growth in the assay with HCT-15 colon was 3.36% (active); with HT29 colon, 31.5%; in the assay with SNB-75 CNS it was 34.6%; with SNB-19 CNS, 18.2%; with U251 CNS it was 17.7%; in the assay on PC-3 prostate, 12.9%. Also, the growth in the assay with SK-MEL-5 melanoma is -94.3% (active); in the assay with UACC-62 melanoma, -34.8% (active); with LOX IMVI melanoma, -5.7% (active); with SK-MEL-28 melanoma, 63.5%.
Take `COc1cc(/C=C/c2cc(/C=C/c3ccc(O)c(OC)c3)n(C(=O)Nc3ccc(C)cc3)n2)ccc1O`: the growth is 15.2% with HCT-15 colon; -22.4% (active) in the assay with HT29 colon; 9.53% (active) with SNB-75 CNS; 20.3% with SNB-19 CNS; 6.19% (active) with U251 CNS; 8.08% (active) in the assay on PC-3 prostate. For the same compound, the growth was 1.16% (active) in the assay on SK-MEL-5 melanoma, -0.493% (active) in the assay on UACC-62 melanoma, 1.89% (active) in the assay on LOX IMVI melanoma and 13.2% with SK-MEL-28 melanoma.
Consider `OC(CNc1ccnc2cc(Cl)ccc12)CNC1CCCCC1` (stereo not given), for which the growth with HCT-15 colon was 75.6%; with HT29 colon it was 31.3%; with SNB-75 CNS it was 87.4%; in the assay on SNB-19 CNS, 100%; in the assay with U251 CNS, 63.1%; with PC-3 prostate it was 69.4%. Moreover, the growth in the assay with SK-MEL-5 melanoma is 15.3%; with UACC-62 melanoma it was 61.4%; in the assay on LOX IMVI melanoma it was 73%; in the assay on SK-MEL-28 melanoma it was 23.3%.
On to `Cc1ccc(NCCNCC(C)(C)O)c2c(=O)c3ccc(Cl)cc3sc12`, for which the growth in the assay on HCT-15 colon is -7.39% (active); in the assay on HT29 colon, -73.1% (active); in the assay with SNB-75 CNS, 76.1%; with SNB-19 CNS, 46.2%; with U251 CNS, -74.5% (active); in the assay with PC-3 prostate it was 36.8%. Besides, the growth with SK-MEL-5 melanoma was 44.2%; in the assay on UACC-62 melanoma it was -66.6% (active); with LOX IMVI melanoma it was -92.6% (active); in the assay with SK-MEL-28 melanoma, -60% (active).
Regarding `COc1ccc(CCN2CCC(Nc3nc4ccccc4n3Cc3ccc(F)cc3)CC2)cc1`, the growth in the assay on HCT-15 colon is -23% (active); in the assay on HT29 colon it was -53.6% (active); in the assay with SNB-75 CNS, -29.9% (active); in the assay with SNB-19 CNS, 40.6%; with U251 CNS, -70.9% (active); in the assay with PC-3 prostate, 29.4%. Moreover, the growth was -100% (active) with SK-MEL-5 melanoma, -85.6% (active) in the assay on UACC-62 melanoma, -87.9% (active) in the assay with LOX IMVI melanoma and -76.7% (active) in the assay on SK-MEL-28 melanoma.
